± gives the standard deviation of the averaged measurements. Over roughly 25,000 sequences, “ln(normalized median fluorescence intensity)” has its median near 8.9; the highest 2% begin near 10. The full list was thinned out, with the highest values kept by preference.
System: PfAP2-LT AP2 domain (GST-tagged)
Test: gcPBM binding intensity (ln(normalized median fluorescence intensity)); higher = stronger DNA binding
Summary of the method: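 Each value is the highest Masliner-normalised natural-log median intensity across replicate spots of either orientation of a probe. The probes were primer-extended double-stranded 36-bp intergenic genomic sequences on an Agilent 4 × 180k array, alongside negative controls, exposed for 1 h to GST-tagged P. falciparum DNA-binding domains expressed in E. coli. Bound protein was picked up with Alexa488 anti-GST antibody and scanned at 488 nm.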

| Sequence | gcPBM binding intensity (ln) |
| --- | --- |
| TATTTTTATTTTACATTATTTGTTTATAATTCTTAA [CACACA_negctrl_site1358] | 8.53 ± 0.57 |
| ATTAATTATTTCAATGCATGTGAACACTATATATAA [TGCATGCA_site600] | 8.84 ± 0.42 |
| ATATACATATTCTTGTGTACATAAAAATTTATATAT [XGTACX_site8726] | 8.74 ± 0.35 |
| TACATTTTATGCATTTGTACACAAATAAATAAATAA [XGTACX_site2652] | 8.49 ± 0.42 |
| AATGTGTAGACACGCACACACAAAAAAATATTTATA [CACACA_site7384] | 9.59 ± 0.36 |
| AAAAAAAAAAAAAACACACACACAAAATAAACAAAC [CACACA_site2720] | 9.66 ± 0.44 |
| TTACACTAAATATGTTCACACATTTTTTCCATCATA [CACACA_site4647] | 8.79 ± 0.45 |
| ATAAAACAAAAACACACACACATACACAAAAAAAAA [CACACA_site3848] | 10.1 ± 0.3 |
| TATATATATTTATGTTGTACAAAATATTATTACGTA [XGTACX_site5384] | 8.57 ± 0.36 |
| TTTTCTATATAACAACGTACATTTATTATATTATAA [XGTACX_site6148] | 8.49 ± 0.45 |
| ATAATTTTCCATATTTGTACATATTTTTTTCCCTTG [XGTACX_site8146] | 8.92 ± 0.59 |
| CATATAAAAGGACACACACACACATATAAATATGTA [CACACA_site6568] | 9.88 ± 0.3 |
| TAAAAAATAAAAATTGCACACTAAAAAATTACGCAC [CACACA_site9129] | 8.76 ± 0.41 |
| TAGTATAATATGAACACACACACACGCACAAAAAAA [CACACA_site7035] | 9.94 ± 0.27 |
| CTATATAATATGAGCACACATAAGATTTGGTGTTAT [CACACA_site744] | 8.93 ± 0.34 |
| TTTATTTATTATTGTTGTACACTTTTTATAAAAAAA [XGTACX_site5114] | 8.57 ± 0.53 |
| TACAATAAGGATAAGTGTACATATGTGCATACATAT [XGTACX_site7188] | 8.96 ± 0.35 |
| TGGGAAGGGTGGGAAACTTTATCAAAAACTTATTAC [GTGCAC_negctrl_site16] | 8.98 ± 0.24 |
| CATCCGTTGATATATGCATGCATATTGTTATTACCA [TGCATGCA_site868] | 9.11 ± 0.36 |
| AAAAAACAATTTGTGTGTACACATGATACGTTCGAT [XGTACX_site4112] | 9.39 ± 0.28 |
| TATTTTTTTTGATATTGTACTTTTTTATTATTTTTT [XGTACX_site566] | 8.76 ± 0.51 |
| AGTAAATTATATATCTGTACATATATATATGTGTAT [XGTACX_site5519] | 9.04 ± 0.28 |
| CACAAACACCCAAACACACACACACCGACATACATA [CACACA_site4410] | 10.1 ± 0.46 |

| Sequence | gcPBM binding intensity (ln) |
| --- | --- |
| AAGAGAAATGGGCACACACACACATATTATAGATAT [CACACA_site6828] | 9.8 ± 0.21 |
| ATATTTGCCCAAGATAGTACATATATATATATATAT [XGTACX_site7756] | 9.74 ± 0.2 |
| TTTTTTTCTTGTTTTAAATAATATACTGGAAAAAAA [CACACA_negctrl_site585] | 7.88 ± 0.33 |
| AATGATCATATATACACACACACAAAAAAAAAAAAA [CACACA_site4009] | 9.6 ± 0.45 |
| TTGAAATATACGTAAGTAAATTTCATTTGGTTGTGT [XGTACX_negctrl_site600] | 8.77 ± 0.47 |
| TTTATAAACAAATGAACACACAAACATATTTATATA [CACACA_site7478] | 8.86 ± 0.42 |
| TACAGACAGAAATGCACACACATATTTATATTTATA [CACACA_site7139] | 9.35 ± 0.3 |
| TATTAATACAGACACACACACACACTAATTAAAATA [CACACA_site7967] | 9.96 ± 0.2 |
| ATATATTATATGTACACACACATATAAGGGATTATA [CACACA_site5] | 9.28 ± 0.4 |
| TATACATACACATACACACATACACCCATACACATA [CACACA_site1746] | 9.69 ± 0.33 |
| ATTCATACATGCACACGTACATATTTAAATATAAAA [XGTACX_site8388] | 9.04 ± 0.36 |
| TAAACATACATATACACACACACACCCACACCCACA [CACACA_site492] | 10.3 ± 0.18 |
| ATAGTATACAGACACACACACACACGGATATAAATA [CACACA_site6914] | 10.1 ± 0.36 |
| ATAATATGAAATATAACACACATATATAAAAACATT [CACACA_site866] | 9.11 ± 0.33 |
| ACTCTCTTATATTAAACACACATATATATATGTATA [CACACA_site2703] | 8.99 ± 0.42 |
| TATAATAATCCACAAGCACACACACCCACATATATA [CACACA_site8343] | 9.91 ± 0.32 |
| TTTATTAATGGACACACACACACACCCAAAATAAAA [CACACA_site4294] | 10 ± 0.13 |
| CACAAAAAAAATTATACACACACACCCATATATATA [CACACA_site8255] | 9.82 ± 0.11 |
| ATGAGTTACATGGGAAAAATATATATATATATATAT [CACACA_negctrl_site579] | 9.8 ± 0.23 |
| CATACACCCAGACACACACACATATATATATATATA [CACACA_site634] | 10.3 ± 0.17 |
| GTAAGAAACAGACACACACACATATATATATATATA [CACACA_site794] | 10.21 ± 0.064 |
| TAACACATAAATAAATATATACATATATATAAAATA [CACACA_negctrl_site375] | 8.81 ± 0.46 |
| TCTTGTATACGGCATGCATGTTAGCACATACGGACA [TGCATGCA_site146] | 8.9 ± 0.32 |

| Sequence | gcPBM binding intensity (ln) |
| --- | --- |
| AAAAATAAAAAAATGACACACATATATATATATATA [CACACA_site2307] | 9.85 ± 0.11 |
| TATAATCATATACACGCATGTATAAAATTTAATACT [TGCATGCA_site700] | 8.96 ± 0.35 |
| ACCATATAAATAAACACACACACACCGATATATATA [CACACA_site5310] | 10.09 ± 0.085 |
| AGAAAAAAAAAAAAAAAACACACGGTACATTCAAAG [CACACA_site2] | 8.84 ± 0.43 |
| AGTATACACGAACACACACACACATATATAAATATA [CACACA_site6913] | 10.2 ± 0.4 |
| AATAATATATTTAGGGGTACATAATAATATATTTTA [XGTACX_site8366] | 8.66 ± 0.3 |
| AACTTTGGCAAACACACACACACACCCACACCCACA [CACACA_site588] | 10.1 ± 0.42 |
| TGCATTATATTAAATTTTTTATTTGTTGATGTTATA [GTGCAC_negctrl_site371] | 8.57 ± 0.47 |
| CACGCATACAGACACACACACACACCGATATATATA [CACACA_site8113] | 10.1 ± 0.37 |
| AAATGTACAGGACGCACACACATATTTATATTTATA [CACACA_site7689] | 9.53 ± 0.3 |
| ATGTACCTATTTCATACACACACACCCACAAACAAA [CACACA_site8232] | 9.66 ± 0.16 |
| AAAAAATATTGAAGTACACACATTATGAACTTTTTT [CACACA_site1733] | 8.78 ± 0.42 |
| AACATAAGTAAGAATACATGCGGAAATTATATAGAA [TGCATGCA_site112] | 9.03 ± 0.38 |
| TTTTTTTTTTTTTGTGCATGTAGATTTATTGTTATA [TGCATGCA_site582] | 8.79 ± 0.39 |
| TTTAATCATATGTTATATAATAAGCCCCCCCCCCAA [CACACA_negctrl_site486] | 10.2 ± 0.17 |
| TTTAACGTTGAATATACACACATATATATATATATA [CACACA_site3698] | 9.55 ± 0.042 |
| GGAAATTAACAGAACACAATGTAACAATTTCTAACA [CACACA_negctrl_site1250] | 8.85 ± 0.4 |
| AAAAAATTATTAATTTGTACATAAATAACCAAAAAA [XGTACX_site2488] | 8.49 ± 0.52 |
| TATATATACATATACACACACACACCGATATATATA [CACACA_site8706] | 9.9 ± 0.29 |
| TATCTCATAGTATACACACACACACGCGCACATATA [CACACA_site6917] | 10.1 ± 0.3 |
| TACGCTCCCAGACACACACACACACCGATATAATAT [CACACA_site8098] | 9.89 ± 0.23 |
| TTATAATATTCATAAGGTACAGTTTATATATGTTAT [XGTACX_site8442] | 8.68 ± 0.4 |
| ATACAACATATATATACACACATATAATAATAATAA [CACACA_site3367] | 9.26 ± 0.38 |

| Sequence | gcPBM binding intensity (ln) |
| --- | --- |
| AAACTTGTAAGAAACACACACACACGCATATAAATA [CACACA_site6518] | 9.98 ± 0.099 |
| TTTTTTTTTGAAAAAAGTACTTAATTTTTAAGAAGA [XGTACX_site3591] | 7.83 ± 0.3 |
| CACAAAAAGAAACACACACACATATATATATATATA [CACACA_site999] | 10 ± 0.37 |
| AAAATACATGGACACACACACACACCGATATATATA [CACACA_site5885] | 10.4 ± 0.21 |
| GGACAACAAACAAACACACACAAAAAAAAAATAAAA [CACACA_site3791] | 9.6 ± 0.71 |
| AAAAAAATTACATATCCATTTTAACATAATAAATAG [GTGCAC_negctrl_site618] | 8.33 ± 0.45 |
| ATATATATATATGTCTGTACATAAAAAATAATAAAT [XGTACX_site3122] | 8.975 ± 0.064 |
| TGTTTATTACTCAGGTGTACTCAATTTTTTTTTTTT [XGTACX_site3470] | 8.72 ± 0.47 |
| AGTATTATATATATATGTACATAATATACATATATA [XGTACX_site8514] | 8.73 ± 0.36 |
| TACATATTTATATACACACACACACGGATATTTATA [CACACA_site7239] | 9.87 ± 0.45 |
| AAACAAAAAAAATAAGCACACATATATATATATATA [CACACA_site8173] | 9.6 ± 0.57 |
| ATAAAAATTTAAAAAGAACACACGAAAGAAGGACTT [CACACA_site3929] | 9.01 ± 0.53 |
| ATAATGAAAAGGAACATACACACCCCATATAAATAT [CACACA_site3442] | 9.61 ± 0.12 |
| AAAAAAATTAAACACACACACACATATATATATATA [CACACA_site4718] | 10.1 ± 0.27 |
| TTAAAAAAAAAACACACACACATACCCATATATATA [CACACA_site5768] | 9.825 ± 0.021 |
| ACTTGTAAGAAACACACACACACACCGATATATATA [CACACA_site4594] | 10.1 ± 0.31 |
| ATTTTTATTTTATATACACACAATAATAATATAATA [CACACA_site4015] | 8.62 ± 0.36 |
| ATACACACATATATGTGTACATATACATATATATAT [XGTACX_site6744] | 9.88 ± 0.32 |
| AAAGAAAGAAAGAATACACACACACCGATATATATA [CACACA_site9246] | 9.77 ± 0.31 |
| AAAAAACACGGACACACACACATATACATACATACA [CACACA_site5470] | 9.98 ± 0.41 |
